Results published in PubChem BioAssay (Tox21).
Results filed as inconclusive are left out. Active and inactive are the calls of the source. Unless noted, calls come from the whole dose curve.

Legend:
[1] = qHTS assay to identify small molecule agonists of the vitamin D receptor (VDR) signaling pathway - cell viability counter screen (AID 743224; active = well fitted cell-killing curve with a large enough effect in the repeat runs; note: series mostly up to about 63 µM; % is set by controls: 0 for no effect and ±100 for the full control effect; nearly all actives have a fitted effect of over 50% in size)
Method in brief: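 In parallel with the bla FRET readout, cytotoxicity toward VDR-bla cells after 16 h compound exposure was assessed by CellTiter-Glo, with luminescence recorded after a 30 min room-temperature incubation.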

[2] = qHTS assay to identify small molecule antagonists of the vitamin D receptor (VDR) signaling pathway - cell viability counter screen (AID 743225; active = well fitted cell-killing curve with a large enough effect in the repeat runs; note: % is set by controls: 0 for no effect and ±100 for the full control effect; nearly all actives have a fitted effect of over 50% in size)
Method in brief: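 Cytotoxicity toward the VDR-bla HEK 293T line was scored by ATP-based CellTiter-Glo luminescence, read in the wells already used for the beta-lactamase readout after 16 h compound treatment under 3 nM 1-alpha,25-dihydroxyvitamin D3 stimulation.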

[3] = qHTS assay to identify small molecule agonists of the NFkB signaling pathway (AID 1159509; active = well fitted curve in the direction sought with a large enough effect in the signal ratio in the repeat runs, not every such curve was filed as active; the % refers to the signal ratio; note: series mostly up to about 61 µM; % is set by controls: 0 for no effect and ±100 for the full control effect)
Method in brief: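 Pathway activation was measured in ME-180 cells stably expressing beta-lactamase under NF-kB response element control. Substrate cleavage was read as the 460/530 nm emission shift after 5 hr compound incubation.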

[4] = qHTS assay to identify small molecule agonists of the NFkB signaling pathway - cell viability counter screen (AID 1159515); note: series mostly up to about 61 µM; % is set by controls: 0 for no effect and ±100 for the full control effect; nearly all actives have a fitted effect of over 55% in size
Method in brief: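 Plate 2,000 NFkB-bla ME-180 cells/well; incubate overnight. Add compounds, 5 hr at 37 C. Add FRET substrate, 1.5 hr RT. Add CellTiter-Glo, 30 min RT; read luminescence.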

[5] = qHTS assay to identify small molecule agonists of the endoplasmic reticulum stress response signaling pathway (AID 1159516; active = well fitted activation curve with a large enough effect in the signal ratio in the repeat runs, not every such curve was filed as active; the % refers to the signal ratio; note: % is set by controls: 0 for no effect and ±100 for the full control effect)
Method in brief: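 Beta-lactamase expression from the ER stress response element in HeLa reporter cells is quantified with the LiveBLAzer B/G FRET substrate, read at 405 nm excitation after 2 hr at room temperature, following 5 hr compound treatment at 37 C.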

[6] = qHTS assay to identify small molecule agonists of the endoplasmic reticulum stress response signaling pathway - cell viability counter screen (AID 1159517); note: series mostly up to about 61 µM; % is set by controls: 0 for no effect and ±100 for the full control effect; nearly all actives have a fitted effect of over 50% in size
Method in brief: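 ESRE-bla HeLa cells (1,500/well) were plated overnight at 37 C and exposed to compounds for 5 hr. After the 2 hr beta-lactamase substrate read, CellTiter-Glo went into the same wells, and luminescence was read after 30 min at room temperature.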

[7] = qHTS assay to identify small molecule antagonists of the retinoid-related orphan receptor gamma (ROR-gamma) signaling pathway - cell viability counter screen (AID 1159520; active = well fitted cell-killing curve with a large enough effect in the repeat runs; note: % is set by controls: 0 for no effect and ±100 for the full control effect; nearly all actives have a fitted effect of over 50% in size)
Method in brief: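 Cytotoxicity was read from cellular ATP (CellTiter-Glo luminescence) after 16 hr at 37 C with 1 uM doxycycline induction. The inducer was added 2 hr after compound transfer to Tet-on ROR gamma CHO cells.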

[8] = qHTS assay to identify small molecule agonists of the AP-1 signaling pathway - cell viability counter screen (AID 1159525); note: nearly all actives have a fitted effect of over 55% in size
Method in brief: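 Intracellular ATP by Cell Titer Glo luminescence (30 min, RT) in the same ME-180 AP-1-bla wells after the 5 h compound exposure at 37 °C. Normalised to tetra n-octyl ammonium bromide and DMSO controls.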

[9] = qHTS assay to identify small molecule agonists of the AP-1 signaling pathway (AID 1159526); note: % is set by controls: 0 for no effect and ±100 for the full control effect

CC(=O)OC1C2(C)CCC(C2)C1(C)C (centres undefined)
inactive: Potency [1] | Potency [2] | outcome [3] | outcome [4] | outcome [5] | outcome [6] | Potency [7] | outcome [8] | Potency [9]

CCCCC(CC)COC(=O)COc1cc(Cl)c(Cl)cc1Cl (centres undefined)
inactive: Potency [1] | Potency [2] | outcome [3] | outcome [4] | outcome [5] | outcome [6] | Potency [7] | outcome [8] | Potency [9]

Cc1ccsc1C(=CCCN1CCC[C@@H](C(=O)O)C1)c1sccc1C
inactive: Potency [1] | Potency [2] | outcome [3] | outcome [4] | outcome [5] | outcome [6] | Potency [7] | outcome [8] | Potency [9]

CCCNC(C)(C)COC(=O)c1ccccc1
inactive: Potency [1] | Potency [2] | outcome [3] | outcome [4] | outcome [5] | outcome [6] | Potency [7] | outcome [8] | Potency [9]

OCCN(CCO)c1ccccc1
inactive: Potency [1] | Potency [2] | outcome [3] | outcome [4] | outcome [5] | outcome [6] | Potency [7] | outcome [8] | Potency [9]

O=C(O)c1cccc(Cl)c1Cl
inactive: Potency [1] | Potency [2] | outcome [3] | outcome [4] | outcome [5] | outcome [6] | Potency [7] | outcome [8] | Potency [9]

NCCCN1CCN(CCCN)CC1
inactive: Potency [1] | Potency [2] | outcome [3] | outcome [4] | outcome [5] | outcome [6] | Potency [7] | outcome [8] | Potency [9]

CO[Si](C)(C)OC
inactive: Potency [1] | Potency [2] | outcome [3] | outcome [4] | outcome [5] | outcome [6] | Potency [7] | outcome [8] | Potency [9]

CCN[C@H]1CN(CCCOC)S(=O)(=O)c2sc(S(N)(=O)=O)cc21
inactive: Potency [1] | Potency [2] | outcome [3] | outcome [4] | outcome [5] | outcome [6] | Potency [7] | outcome [8] | Potency [9]

COC(=O)c1ccc(OC)cc1
inactive: Potency [1] | Potency [2] | outcome [3] | outcome [4] | outcome [5] | outcome [6] | Potency [7] | outcome [8] | Potency [9]

CC(=O)OC(C)OC(C)=O
inactive: Potency [1] | Potency [2] | outcome [3] | outcome [4] | outcome [5] | outcome [6] | Potency [7] | outcome [8] | Potency [9]

CCCCNCCCC
inactive: Potency [1] | Potency [2] | outcome [3] | outcome [4] | outcome [5] | outcome [6] | Potency [7] | outcome [8] | Potency [9]

O=C1C=CC(=O)O1
inactive: Potency [1] | Potency [2] | outcome [3] | outcome [4] | outcome [5] | outcome [6] | Potency [7] | outcome [8] | Potency [9]

CC(C)(C)c1cccc(O)c1
inactive: Potency [1] | Potency [2] | outcome [3] | outcome [4] | outcome [5] | outcome [6] | Potency [7] | outcome [8] | Potency [9]

CCOC(=O)c1ccccc1O
inactive: Potency [1] | Potency [2] | outcome [3] | outcome [4] | outcome [5] | outcome [6] | Potency [7] | outcome [8] | Potency [9]

O=C(O)[C@@H]1CSCN1
inactive: Potency [1] | Potency [2] | outcome [3] | outcome [4] | outcome [5] | outcome [6] | Potency [7] | outcome [8] | Potency [9]

O=C(CCCl)NCc1ccccc1
inactive: Potency [2] | outcome [3] | outcome [4] | outcome [5] | outcome [6] | Potency [7] | outcome [8] | Potency [9]

FC(F)(F)C(F)(F)C(F)(F)C(F)(F)C(F)(F)C(F)(F)C(F)(F)C(F)(F)Br
inactive: Potency [1] | Potency [2] | outcome [3] | outcome [4] | outcome [5] | outcome [6] | Potency [7] | outcome [8] | Potency [9]

O=c1[nH]c(=O)n([C@H]2C[C@H](O)[C@@H](CO)O2)cc1C(F)(F)F
inactive: Potency [1] | Potency [2] | outcome [3] | outcome [4] | outcome [5] | outcome [6] | Potency [7] | outcome [8] | Potency [9]

COc1cc(Cl)ccc1Cl
inactive: Potency [1] | Potency [2] | outcome [3] | outcome [4] | outcome [5] | outcome [6] | Potency [7] | outcome [8] | Potency [9]

Nc1cccc(S(=O)(=O)O)c1
inactive: Potency [1] | Potency [2] | outcome [3] | outcome [4] | outcome [5] | outcome [6] | Potency [7] | outcome [8] | Potency [9]

C[C@@H]1CN(c2c(F)c(N)c3c(=O)c(C(=O)O)cn(C4CC4)c3c2F)C[C@H](C)N1
inactive: Potency [1] | Potency [2] | outcome [3] | outcome [4] | outcome [5] | outcome [6] | activity, negative = cytotoxicity [7] 2.26% [at 19 µM] | viability change, negative = cytotoxic [8] 1.46% [at 15.8 µM] | activation [9] -6.27% [at 15.8 µM]

CCCCC1CCC(=O)O1 (centres undefined)
inactive: Potency [1] | Potency [2] | outcome [3] | outcome [4] | outcome [5] | outcome [6] | Potency [7] | outcome [8] | Potency [9]

FC(F)(F)C(Cl)(Cl)Cl
inactive: Potency [1] | Potency [2] | outcome [3] | outcome [4] | outcome [5] | outcome [6] | Potency [7] | outcome [8] | Potency [9]

CCCCCCn1c(=O)c2c(ncn2C)n(C)c1=O
inactive: Potency [1] | Potency [2] | outcome [3] | outcome [4] | outcome [5] | outcome [6] | Potency [7] | outcome [8] | Potency [9]
